Holding throughout (assay): growth (OD600 after 10 h); higher = more growth (less inhibition)
Experiment [1] deals with E. coli TESEC Alr+ wild-type control. To be noted: compound 0.1 mM; raw OD600 reference: median of DMSO wells 0.241, cell-free background 0.041. As for the experimental part: (§1)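 TESEC Mtb Alr E. coli, or the Alr+ wild-type control, in 384-well plates with Prestwick library compounds at 0.1 mM and 1% DMSO, across arabinose induction levels of 1E3 to 1E7 nM. Growth is read as OD600 after 10 h at 37 °C in triplicate biological replicates.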

Experiment [2] relates to E. coli TESEC Mtb Alr. As to conditions: compound 0.1 mM. As for the experimental part: as §1
The test system of the next experiment is E. coli TESEC Mtb Asd. To be noted: compound 0.1 mM. As for the experimental part:
(§2)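 TESEC E. coli strains in which the native enzyme is deleted and replaced by arabinose-inducible Mtb Asd, DapB, CysH or TrpD, each grown in its selective medium. Strains were screened against the Prestwick library at 0.1 mM and 1% DMSO in 384-well format at low and high arabinose induction. Growth is read as OD600 after 10 h in triplicate.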

In another experiment the test system is E. coli TESEC Mtb DapB. As to conditions: compound 0.1 mM. As for the experimental part: as §2
Experiment [3] deals with E. coli TESEC Mtb Alr. To be noted: compound 0.1 mM. As for the experimental part: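 TESEC Mtb Alr E. coli (ΔaraC ΔtolC ΔentC Δalr ΔdadX, arabinose-inducible Mtb Alr) or the Alr+ wild-type control strain, grown in defined M9-fructose medium without D-alanine in 96-well plates with Prestwick library compounds at 0.1 mM and 1% DMSO. Low Alr induction is 0.1 µM arabinose and high induction is 10 mM arabinose.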
This is another data set of the same source.

Setting [4] is: arabinose 1000 nM, raw OD600 reference: median of DMSO wells 0.294, cell-free background 0.041.
Where [5] appears, read: arabinose 10000 nM, raw OD600 reference: median of DMSO wells 0.264, cell-free background 0.041.
Setting [6] is: arabinose 100000 nM, raw OD600 reference: median of DMSO wells 0.201, cell-free background 0.041.
The mark [7] stands for this setting: arabinose 1000000 nM, raw OD600 reference: median of DMSO wells 0.193, cell-free background 0.041.
The mark [8] stands for this setting: arabinose 10000000 nM, raw OD600 reference: median of DMSO wells 0.146, cell-free background 0.041.
Where [9] appears, read: arabinose induction (level): High, raw OD600 reference: median of DMSO wells 0.331, cell-free background 0.041.
Setting [10] is: arabinose induction (level): Low, raw OD600 reference: median of DMSO wells 0.417, cell-free background 0.041.
Setting [11] is: arabinose induction (level): High, raw OD600 reference: median of DMSO wells […], cell-free background 0.041.
[12] abbreviates: arabinose induction (level): Low, raw OD600 reference: median of DMSO wells 0.227, cell-free background 0.041.
The mark [13] stands for this setting: arabinose 100 nM, raw OD600 reference: median of DMSO wells 0.413, cell-free background 0.052.
Setting [14] is: arabinose 10000000 nM, raw OD600 reference: median of DMSO wells […], cell-free background 0.052.

Where a name gives a salt, the structure may show the parent alone. ± gives the standard deviation of the averaged measurements.

Consider `CCCN1C[C@H](CSC)C[C@@H]2c3cccc4[nH]cc(c34)C[C@H]21` [Pergolide mesylate], for which the growth in experiment [1] was found to be 0.2 ± 0.0044; in the experiment on E. coli TESEC Mtb Alr [2] (setting [4]), 0.254 ± 0.014; in the experiment with E. coli TESEC Mtb Alr [2] (setting [5]), 0.252 ± 0.0036; in the experiment with E. coli TESEC Mtb Alr [2] (setting [6]) it was 0.185 ± 0.0061; in the experiment on E. coli TESEC Mtb Alr [2] (setting [7]), 0.161 ± 0.0045; in the experiment on E. coli TESEC Mtb Alr [2] (setting [8]), 0.156 ± 0.0071. Moreover, the growth in the experiment with E. coli TESEC Mtb Asd (setting [9]) is 0.314 ± 0.05; with E. coli TESEC Mtb Asd (setting [10]), 0.425 ± 0.015; with E. coli TESEC Mtb DapB (setting [11]), 0.2 ± 0.027; in the experiment on E. coli TESEC Mtb DapB (setting [12]) it was 0.234 ± 0.049; with E. coli TESEC Mtb Alr [3] (setting [13]) it was 0.426 ± 0.018; with E. coli TESEC Mtb Alr [3] (setting [14]), 0.345 ± 0.019.

For the molecule `OC(c1ccccc1)(c1ccccc1)C1CCNCC1` [Azacyclonol], the growth in experiment [1] came out at 0.222 ± 0.014; with E. coli TESEC Mtb Alr [2] (setting [4]), 0.294 ± 0.011; with E. coli TESEC Mtb Alr [2] (setting [5]) it was 0.269 ± 0.0093; in the experiment on E. coli TESEC Mtb Alr [2] (setting [6]) it was 0.2264 ± 0.00067; in the experiment with E. coli TESEC Mtb Alr [2] (setting [7]), 0.166 ± 0.0076; in the experiment on E. coli TESEC Mtb Alr [2] (setting [8]), 0.136 ± 0.0054. Also, the growth stood at 0.296 ± 0.07 in the experiment with E. coli TESEC Mtb Asd (setting [9]); 0.442 ± 0.019 with E. coli TESEC Mtb Asd (setting [10]); 0.185 ± 0.013 in the experiment with E. coli TESEC Mtb DapB (setting [11]); 0.213 ± 0.036 in the experiment with E. coli TESEC Mtb DapB (setting [12]); 0.412 ± 0.011 in the experiment on E. coli TESEC Mtb Alr [3] (setting [13]); 0.333 ± 0.035 with E. coli TESEC Mtb Alr [3] (setting [14]).

As for `CC(C)(C)NCC(O)c1ccccc1Cl` (configuration not stated) [Tulobuterol], the growth in experiment [1] is 0.22 ± 0.005; with E. coli TESEC Mtb Alr [2] (setting [4]) it was 0.272 ± 0.0075; in the experiment with E. coli TESEC Mtb Alr [2] (setting [5]) it was 0.273 ± 0.0098; in the experiment on E. coli TESEC Mtb Alr [2] (setting [6]), 0.174 ± 0.013; in the experiment with E. coli TESEC Mtb Alr [2] (setting [7]) it was 0.203 ± 0.0095; in the experiment on E. coli TESEC Mtb Alr [2] (setting [8]), 0.1357 ± 0.00093. The growth with E. coli TESEC Mtb Asd (setting [9]) is 0.246 ± 0.067; with E. coli TESEC Mtb Asd (setting [10]), 0.296 ± 0.019; in the experiment with E. coli TESEC Mtb DapB (setting [11]), 0.181 ± 0.017; with E. coli TESEC Mtb DapB (setting [12]), 0.21 ± 0.016; in the experiment on E. coli TESEC Mtb Alr [3] (setting [13]), 0.409 ± 0.0083; in the experiment on E. coli TESEC Mtb Alr [3] (setting [14]), 0.341 ± 0.018.

Take `COc1cc2c(c(OC)c1OC)-c1ccc(OC)c(=O)cc1[C@@H](NC(C)=O)CC2` [Colchicine]: the growth amounted to 0.226 ± 0.0076 in experiment [1]; 0.262 ± 0.034 with E. coli TESEC Mtb Alr [2] (setting [4]); 0.267 ± 0.0042 in the experiment with E. coli TESEC Mtb Alr [2] (setting [5]); 0.204 ± 0.025 in the experiment with E. coli TESEC Mtb Alr [2] (setting [6]); 0.185 ± 0.0039 in the experiment with E. coli TESEC Mtb Alr [2] (setting [7]); 0.144 ± 0.0049 with E. coli TESEC Mtb Alr [2] (setting [8]). Besides, the growth in the experiment with E. coli TESEC Mtb Asd (setting [9]) was 0.276 ± 0.063; with E. coli TESEC Mtb Asd (setting [10]), 0.355 ± 0.1; in the experiment on E. coli TESEC Mtb DapB (setting [11]) it was 0.204 ± 0.018; in the experiment on E. coli TESEC Mtb DapB (setting [12]) it was 0.228 ± 0.035; in the experiment with E. coli TESEC Mtb Alr [3] (setting [13]) it was 0.423 ± 0.038; in the experiment with E. coli TESEC Mtb Alr [3] (setting [14]), 0.322 ± 0.0069.

In the case of `C#CCN(C)[C@H](C)Cc1ccccc1` [Selegiline hydrochloride], the growth was 0.251 ± 0.0044 in experiment [1]; 0.305 ± 0.015 in the experiment on E. coli TESEC Mtb Alr [2] (setting [4]); 0.283 ± 0.0084 with E. coli TESEC Mtb Alr [2] (setting [5]); 0.233 ± 0.026 in the experiment with E. coli TESEC Mtb Alr [2] (setting [6]); 0.185 ± 0.0036 in the experiment on E. coli TESEC Mtb Alr [2] (setting [7]); 0.17 ± 0.004 in the experiment on E. coli TESEC Mtb Alr [2] (setting [8]). Besides, the growth worked out at 0.291 ± 0.064 in the experiment with E. coli TESEC Mtb Asd (setting [9]); 0.391 ± 0.016 with E. coli TESEC Mtb Asd (setting [10]); 0.222 ± 0.018 with E. coli TESEC Mtb DapB (setting [11]); 0.219 ± 0.0087 in the experiment on E. coli TESEC Mtb DapB (setting [12]); 0.405 ± 0.017 in the experiment with E. coli TESEC Mtb Alr [3] (setting [13]); 0.342 ± 0.017 in the experiment with E. coli TESEC Mtb Alr [3] (setting [14]).

As for `CN1[C@@H]2CC[C@H]1C[C@@H](OC(=O)C(CO)c1ccccc1)C2` (some centres not stated) [Atropine sulfate monohydrate], the growth in experiment [1] worked out at 0.234 ± 0.0026; in the experiment on E. coli TESEC Mtb Alr [2] (setting [4]), 0.299 ± 0.0088; in the experiment on E. coli TESEC Mtb Alr [2] (setting [5]), 0.25 ± 0.0043; in the experiment with E. coli TESEC Mtb Alr [2] (setting [6]), 0.253 ± 0.012; with E. coli TESEC Mtb Alr [2] (setting [7]), 0.182 ± 0.0059; in the experiment with E. coli TESEC Mtb Alr [2] (setting [8]), 0.149 ± 0.011. The growth was determined as 0.339 ± 0.053 in the experiment with E. coli TESEC Mtb Asd (setting [9]); 0.421 ± 0.081 in the experiment with E. coli TESEC Mtb Asd (setting [10]); 0.199 ± 0.015 with E. coli TESEC Mtb DapB (setting [11]); 0.247 ± 0.019 in the experiment on E. coli TESEC Mtb DapB (setting [12]); 0.41 ± 0.019 in the experiment with E. coli TESEC Mtb Alr [3] (setting [13]); 0.357 ± 0.014 in the experiment on E. coli TESEC Mtb Alr [3] (setting [14]).

Source of the values: the supplement of paper PMC9262897, “Low-cost anti-mycobacterial drug discovery using engineered E. coli” (Nature Communications, 2022).
